In PubChem BioAssay AID1159580 (chemical genetic matrix, 2015):
Hit rate of the full screen: of about 5,500 compounds, about 2,000 (36%) were called active. Not shown: some 18% with an inconclusive outcome. Rule as the data show it: active = normalized growth mostly below about 0.91 (no sharp cut-off); inconclusive = no clear call, values can overlap the other calls; inactive = mostly above about 0.92. This is one part of the list.

Experiment: chemical genetic growth profiling, strain panel (AID 1159580);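 also: tested at 20 µM; growth read once vehicle control cultures reached saturation at 30 °C; 1 = growth at the plate median or of vehicle wells; lower values mean less growth of the strain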
Settings: growth OD

Measured: normalized growth

CCC(=O)O[C@]1(C(=O)CCl)[C@@H](C)CC2C3CCC4=CC(=O)C=C[C@]4(C)[C@@]3(F)[C@@H](O)C[C@@]21C (stereo partly specified)
inactive: S. cerevisiae deletion strains, locus YJR043C, strain POL32, active compounds read low 0.982 | S. cerevisiae deletion strains, locus YJR066W, strain TOR1, active compounds read low 0.952 | S. cerevisiae deletion strains, locus YKL009W, strain mrt4, active compounds read low 1.01 | S. cerevisiae deletion strains, locus YKL068W, active compounds read low 0.972 | S. cerevisiae deletion strains, locus YKL085W, strain MDH1 (second series), active compounds read low 0.985 | S. cerevisiae deletion strains, locus YKL085W, strain MDH1, active compounds read low 0.985 | S. cerevisiae deletion strains, locus YKL160W, strain elf1, active compounds read low 1.02 | S. cerevisiae deletion strains, locus YKL190W, strain CNB1, active compounds read low 0.981 | S. cerevisiae deletion strains, locus YKR001C, strain vps1, active compounds read low 0.988 | S. cerevisiae deletion strains, locus YKR026C, strain gcn3, active compounds read low 1.03 | S. cerevisiae deletion strains, locus YKR091W, strain srl3, active compounds read low 1.02 | S. cerevisiae deletion strains, locus YLL001W, strain dnm1, active compounds read low 1.02 | S. cerevisiae deletion strains, locus YLL026W, active compounds read low 1.01 | S. cerevisiae deletion strains, locus YLL041C, strain sdh2, active compounds read low 1.01 | S. cerevisiae deletion strains, locus YLR027C, strain aat2, active compounds read low 1.02 | S. cerevisiae deletion strains, locus YLR039C, strain RIC1, active compounds read low 0.959 | S. cerevisiae deletion strains, locus YLR058C, strain SHM2, active compounds read low 0.983 | S. cerevisiae deletion strains, locus YLR102C, strain apc9, active compounds read low 0.985 | S. cerevisiae deletion strains, locus YLR113W, strain HOG1, active compounds read low 0.982 | S. cerevisiae deletion strains, locus YLR221C, strain rsa3, active compounds read low 1.03 | S. cerevisiae deletion strains, locus YLR258W, strain gsy2, active compounds read low 1.02 | S. cerevisiae deletion strains, locus YLR262C, strain YPT6 (second series), active compounds read low 1.02 | S. cerevisiae deletion strains, locus YLR262C, strain YPT6, active compounds read low 0.941 | S. cerevisiae deletion strains, locus YLR268W, strain sec22, active compounds read low 0.961 | S. cerevisiae deletion strains, locus YLR320W, strain mms22, active compounds read low 1.04 | S. cerevisiae deletion strains, locus YLR330W, strain CHS5, active compounds read low 0.971 | S. cerevisiae deletion strains, locus YLR342W, strain FKS1 (second series), active compounds read low 0.999 | S. cerevisiae deletion strains, locus YLR342W, strain FKS1, active compounds read low 1.02 | S. cerevisiae deletion strains, locus YLR357W, strain rsc2, active compounds read low 1.05 | S. cerevisiae deletion strains, locus YLR370C, strain arc18, active compounds read low 1.02 | S. cerevisiae deletion strains, locus YLR371W, strain rom2, active compounds read low 0.976 | S. cerevisiae deletion strains, locus YLR384C, strain iki3, active compounds read low 1.04 | S. cerevisiae deletion strains, locus YLR418C, strain cdc73, active compounds read low 0.969 | S. cerevisiae deletion strains, locus YML016C, strain PPZ1, active compounds read low 0.988 | S. cerevisiae deletion strains, locus YML032C, strain rad52, active compounds read low 0.985 | S. cerevisiae deletion strains, locus YML120C, strain ndi1, active compounds read low 1 | S. cerevisiae deletion strains, locus YML124C, strain tub3, active compounds read low 0.993 | S. cerevisiae deletion strains, locus YMR058W, strain fet3, active compounds read low 1.02 | S. cerevisiae deletion strains, locus YMR078C, strain ctf18, active compounds read low 0.983 | S. cerevisiae deletion strains, locus YMR125W, strain sto1, active compounds read low 1.02 | S. cerevisiae deletion strains, locus YMR129W, active compounds read low 1.02 | S. cerevisiae deletion strains, locus YMR205C, strain PFK2, active compounds read low 1.04 | S. cerevisiae deletion strains, locus YMR223W, strain ubp8, active compounds read low 0.982 | S. cerevisiae deletion strains, locus YMR231W, strain pep5, active compounds read low 1.02 | S. cerevisiae deletion strains, locus YMR263W, strain SAP30, active compounds read low 0.987 | S. cerevisiae deletion strains, locus YMR307W, strain GAS1, active compounds read low 0.87 | S. cerevisiae deletion strains, locus YNL067W, strain RPL9B, active compounds read low 0.992 | S. cerevisiae deletion strains, locus YNL071W, strain lat1, active compounds read low 1.02 | S. cerevisiae deletion strains, locus YNL183C, strain NPR1, active compounds read low 0.935 | S. cerevisiae deletion strains, locus YNL209W, strain ssb2, active compounds read low 1.01 | S. cerevisiae deletion strains, locus YNL233W, strain BNI4, active compounds read low 1.01 | S. cerevisiae deletion strains, locus YNL248C, strain rpa49, active compounds read low 1.02 | S. cerevisiae deletion strains, locus YNL250W, strain rad50, active compounds read low 0.988 | S. cerevisiae deletion strains, locus YNL271C, strain bni1, active compounds read low 0.963 | S. cerevisiae deletion strains, locus YNL298W, strain CLA4, active compounds read low 0.964 | S. cerevisiae deletion strains, locus YNL307C, strain MCK1, active compounds read low 0.987 | S. cerevisiae deletion strains, locus YNL322C, strain KRE1 (second series), active compounds read low 1.03 | S. cerevisiae deletion strains, locus YNL322C, strain KRE1, active compounds read low 0.988 | S. cerevisiae deletion strains, locus YNR049C, strain mso1, active compounds read low 1.01 | S. cerevisiae deletion strains, locus YNR052C, strain pop2, active compounds read low 0.988 | S. cerevisiae deletion strains, locus YOL006C, strain TOP1, active compounds read low 0.958 | S. cerevisiae deletion strains, locus YOL012C, strain htz1 0.831 | S. cerevisiae deletion strains, locus YOL147C, strain pex11, active compounds read low 0.986 | S. cerevisiae deletion strains, locus YOR001W, strain rrp6, active compounds read low 1.03 | S. cerevisiae deletion strains, locus YOR061W, strain CKA2, active compounds read low 0.978 | S. cerevisiae deletion strains, locus YOR069W, strain VPS5, active compounds read low 0.978 | S. cerevisiae deletion strains, locus YOR070C, strain gyp1, active compounds read low 1.02 | S. cerevisiae deletion strains, locus YOR080W, strain dia2, active compounds read low 1.03 | S. cerevisiae deletion strains, locus YOR083W, strain WHI5, active compounds read low 1.02 | S. cerevisiae deletion strains, locus YOR106W, strain vam3, active compounds read low 1.02 | S. cerevisiae deletion strains, locus YOR136W, strain idh2, active compounds read low 0.995 | S. cerevisiae deletion strains, locus YOR144C, strain elg1, active compounds read low 0.997 | S. cerevisiae deletion strains, locus YOR184W, strain ser1, active compounds read low 0.986 | S. cerevisiae deletion strains, locus YOR231W, strain MKK1, active compounds read low 0.959 | S. cerevisiae deletion strains, locus YOR265W, strain rbl2, active compounds read low 1.02 | S. cerevisiae deletion strains, locus YOR270C, strain vph1, active compounds read low 0.984 | S. cerevisiae deletion strains, locus YOR290C, strain snf2, active compounds read low 1.02 | S. cerevisiae deletion strains, locus YOR316C, strain cot1, active compounds read low 0.991 | S. cerevisiae deletion strains, locus YPL051W, strain arl3, active compounds read low 1.02 | S. cerevisiae deletion strains, locus YPL055C, strain LGE1, active compounds read low 1.01 | S. cerevisiae deletion strains, locus YPL078C, strain atp4, active compounds read low 1.02 | S. cerevisiae deletion strains, locus YPL106C, strain sse1, active compounds read low 1.06 | S. cerevisiae deletion strains, locus YPL240C, strain hsp82, active compounds read low 1.01 | S. cerevisiae deletion strains, locus YPL241C, strain CIN2, active compounds read low 0.981 | S. cerevisiae deletion strains, locus YPL256C, strain CLN2, active compounds read low 0.961 | S. cerevisiae deletion strains, locus YPR119W, strain clb2, active compounds read low 0.981 | S. cerevisiae deletion strains, locus YPR141C, strain kar3, active compounds read low 0.967 | S. cerevisiae deletion strains, locus YPR163C, strain tif3, active compounds read low 0.956 | S. cerevisiae deletion strains, locus YPR167C, strain met16, active compounds read low 0.978 | S. cerevisiae deletion strains, strain wtn01, active compounds read low 0.998 | S. cerevisiae strains, strain wild type, active compounds read low 0.98
